Data on 33 compounds can be found in PubChem BioAssay (EPA / NIEHS).

A short description of assay [1]: ATG_NFI_CIS: Attagene CIS-FACTORIAL HepG2 Assay for human Nuclear Factor I (NFI) (AID 2282989). Conditions: HepG2 cis-regulatory reporter, NFI response element transcription; actives raise or lower the signal. Summed up: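 Read-out: reporter mRNA via RT-PCR plus capillary electrophoresis with fluorescence detection. Transiently transfected HepG2 (endogenous TF activity on cis promoters), 24 h compound exposure; gain or loss of signal fitted against DMSO.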

In assay [2] the target is Myc proto-oncogene protein (Homo sapiens) (UniProt P01106). The assay can be described thus: ATG_Myc_CIS: Attagene CIS-FACTORIAL HepG2 Assay for human Myelocytomatosis (Myc) Proto-Oncogene Transcription Factor (AID 2282990). Conditions: HepG2, Attagene cis-reporter transcription factor activity; actives raise or lower the signal. Summed up:
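Read-out: fluorescent reporter mRNA fragments resolved by capillary electrophoresis after RT-PCR. Human HepG2 liver cells carried transfected cis-element reporter units and were dosed for 24 h. Gain or loss of signal fitted relative to DMSO baseline.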

A short description of assay [3]: ATG_NF_kB_CIS: Attagene CIS-FACTORIAL HepG2 Assay for human Nuclear Factor Kappa B (NF-kB) (AID 2282991). Conditions: HepG2 Attagene cis-factorial NF-kB reporter mRNA; actives raise or lower the signal. The gist of the method:
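Endogenous transcription factor activity in HepG2 was captured via cis-regulated reporter constructs; after 24 h dosing, reporter mRNA was reverse-transcribed, amplified, fluorescently labelled and sized by capillary electrophoresis, with activity fitted bidirectionally relative to DMSO.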

Assay [4] in a line: ATG_NRF2_ARE_CIS: Attagene CIS-FACTORIAL HepG2 Assay for human Nuclear Factor Erythroid 2 Related Factor 2 (NFR2) response to Antioxidant Response Elements (ARE) (AID 2282992).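 For AC50: reporter mRNA level measured by RT-PCR and capillary electrophoresis fluorescence.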 Conditions: HepG2 Attagene ARE/NRF2 reporter, transcription factor activity; actives raise or lower the signal. Summed up:
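Endogenous transcription factor activity in human liver HepG2 cells is tracked via a cis-element-driven reporter within a multiplexed set. mRNA induction is read by RT-PCR and capillary electrophoresis after 24 h, with DMSO as baseline.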

Assay [5] addresses Cellular tumor antigen p53 (Homo sapiens) (UniProt P04637). In words: ATG_p53_CIS: Attagene CIS-FACTORIAL HepG2 Assay for human p53 Transcription Factor (AID 2282994). To be noted: HepG2 p53 cis-element reporter, Attagene mRNA; actives raise or lower the signal. The gist of the method:
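Steps: transfect HepG2 with multiplexed cis reporter constructs; dose chemicals 24 h; extract RNA, reverse-transcribe, PCR-amplify reporter sequences; FAM-label, HpaI-digest, resolve fragments by CE. Activity fitted both directions relative to DMSO.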

The nature of assay [6]: BSK_3C_TissueFactor: BioMAP Diversity Plus: 3C Assay for Tissue Factor Biomarker Activity (AID 2282997). Conditions: BioMAP 3C HUVEC, tissue factor biomarker readout; actives raise or lower the signal. The gist of the method:
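HUVEC, 3C system, 24 h post-dose; Tissue Factor by ELISA; bidirectional fit vs DMSO baseline.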

A short description of assay [7]: BSK_3C_uPAR: BioMAP Diversity Plus: 3C Assay for Urokinase-type plasminogen activator receptor (uPAR) Biomarker Activity (AID 2282998). To be noted: BioMAP 3C HUVEC, uPAR biomarker ELISA; actives raise or lower the signal. The gist of the method: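 HUVEC primary cells; 24 h post-dose; uPAR by ELISA; gain or loss of signal fitted bidirectionally vs DMSO baseline.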
For orientation: An ELISA detects its analyte on a solid surface through an enzyme-linked reagent.

A short description of assay [8]: BSK_4H_Eotaxin3: BioMAP Diversity Plus: 4H Assay for Eotaxin 3 Biomarker Activity (AID 2283000).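 For outcome: CCL26 protein level quantified by ELISA in parallel with SRB cytotoxicity check.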 To be noted: primary human endothelial cells (HUVEC); actives raise or lower the signal. Summed up: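 Readout is Eotaxin-3 (CCL26) level by ELISA in primary human umbilical vein endothelial cells harvested 24 h after chemical exposure; activity fitted in both directions against DMSO control.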

Assay [9] is described as follows: ATG_Oct_MLP_CIS: Attagene CIS-FACTORIAL HepG2 Assay for human Octamer-Binding Transcription Factor (Oct) (AID 2282993). To be noted: HepG2 Attagene cis-factorial Oct reporter, mRNA; actives raise or lower the signal. Summed up: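 Read-out: reporter mRNA via RT-PCR plus capillary electrophoresis of 6-FAM-labelled fragments. Transiently transfected HepG2, 24 h exposure, endogenous TF activity on cis elements. Gain or loss of signal fitted relative to DMSO.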

Assay [10] has as its target human Peroxisome Proliferator-activated Receptor alpha (PPARa), PPARA (gene 5465) (UniProt Q07869). The assay can be described thus: ATG_PPARa_TRANS: Attagene TRANS-FACTORIAL HepG2 Assay for human Peroxisome Proliferator-activated Receptor alpha (PPARa) (AID 2283001; active = hit-call score of the fitted dose curve at least 0.9, where 1 is the maximum;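 for AC50: potency for gain of reporter signal over DMSO so agonist or activator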). Summed up:
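HepG2, transient MRTU transfection, 24 h treatment. RT-PCR → FAM labelling → capillary electrophoresis. Fit vs DMSO, positive direction.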

Results filed as inconclusive are left out. Activity calls are given as the source filed them. Rule for the calls, unless noted: active = hit-call score of the fitted dose curve at least 0.9, where 1 is the maximum; inactive = score below 0.9.

In general, AC50 refers to the midpoint of the concentration-response curve, whichever way the signal moves.

Chain of human Peroxisome Proliferator-activated Receptor alpha (PPARa), PPARA (gene 5465) (Q07869 whole entry, looked up): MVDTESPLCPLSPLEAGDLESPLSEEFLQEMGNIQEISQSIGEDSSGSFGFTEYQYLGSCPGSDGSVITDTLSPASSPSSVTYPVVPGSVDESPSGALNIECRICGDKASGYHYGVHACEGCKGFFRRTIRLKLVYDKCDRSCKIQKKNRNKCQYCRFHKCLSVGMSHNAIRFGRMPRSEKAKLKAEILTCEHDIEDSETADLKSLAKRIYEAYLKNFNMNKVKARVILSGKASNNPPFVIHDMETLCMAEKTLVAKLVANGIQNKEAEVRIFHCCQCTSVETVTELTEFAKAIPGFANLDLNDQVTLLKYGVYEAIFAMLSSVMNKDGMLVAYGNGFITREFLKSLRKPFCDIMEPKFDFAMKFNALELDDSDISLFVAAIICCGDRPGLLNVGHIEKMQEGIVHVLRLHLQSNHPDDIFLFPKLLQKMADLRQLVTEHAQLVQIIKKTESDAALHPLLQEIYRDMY
Chain of Myc proto-oncogene protein (Homo sapiens) (P01106 whole entry, looked up, the tested form may be a part): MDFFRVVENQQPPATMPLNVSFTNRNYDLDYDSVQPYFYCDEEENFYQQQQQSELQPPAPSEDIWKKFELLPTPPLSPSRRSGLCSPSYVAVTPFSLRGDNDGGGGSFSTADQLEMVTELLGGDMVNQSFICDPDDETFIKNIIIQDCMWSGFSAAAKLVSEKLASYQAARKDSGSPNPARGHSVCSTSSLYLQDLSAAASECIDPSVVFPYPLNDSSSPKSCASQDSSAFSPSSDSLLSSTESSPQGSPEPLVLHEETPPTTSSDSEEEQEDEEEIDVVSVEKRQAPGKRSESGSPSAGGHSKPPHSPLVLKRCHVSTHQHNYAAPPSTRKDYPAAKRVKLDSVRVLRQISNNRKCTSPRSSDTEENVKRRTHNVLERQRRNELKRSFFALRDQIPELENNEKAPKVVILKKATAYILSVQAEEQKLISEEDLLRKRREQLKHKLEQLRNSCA
Chain of Cellular tumor antigen p53 (Homo sapiens) (P04637 whole entry, looked up, the tested form may be a part): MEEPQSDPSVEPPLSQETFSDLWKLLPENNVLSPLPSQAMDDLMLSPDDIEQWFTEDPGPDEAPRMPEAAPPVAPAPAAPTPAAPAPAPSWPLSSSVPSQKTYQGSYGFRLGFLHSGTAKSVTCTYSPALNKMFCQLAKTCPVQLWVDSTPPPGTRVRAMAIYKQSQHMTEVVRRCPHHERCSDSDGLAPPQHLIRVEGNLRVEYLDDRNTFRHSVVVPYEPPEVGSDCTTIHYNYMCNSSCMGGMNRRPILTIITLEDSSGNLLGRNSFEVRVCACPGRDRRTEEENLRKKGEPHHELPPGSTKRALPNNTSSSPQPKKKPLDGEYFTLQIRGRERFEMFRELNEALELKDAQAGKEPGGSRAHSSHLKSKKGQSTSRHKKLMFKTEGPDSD

For the compound `CC=C1CC2C=CC1C2` (stereo not drawn), the outcome in assay [1], in assay [2] and in assay [5] was inactive. Moreover, the concentration at half-maximal activity (AC50) is 100 µM (active) in assay [3] and 45.9 µM (active) in assay [4].

In the case of `C=CC=CC=CCCCCC`, the compound was classed as inactive in assay [1], in assay [2], in [3], in assay [5], in assay [6] and in [7]. Moreover, in assay [8], the outcome was inactive. Further, the concentration at half-maximal activity (AC50) in [4] was 20 µM (active).

`COC(=O)/C=C/C(C)=C\C=C\C(C)=C\C=C\C=C(C)\C=C\C=C(C)\C=C\C(=O)O`: the compound was classed as inactive in assay [1], in assay [2], in [3], in [9] and in assay [10]. In assay [4], the concentration at half-maximal activity (AC50) is 67.9 µM (active).

`O=C(O)c1ccccc1Nc1cccc(C(F)(F)F)c1`: the call in [1], in assay [2], in assay [3] and in assay [9] was inactive. Further, the AC50 is 27.3 µM (active) in assay [4] and 13.9 µM (active) in assay [10].

Take `CC(C)C1=CC2=CC[C@@H]3[C@](C)(CCC[C@@]3(C)C(=O)O)[C@H]2CC1`: the result in assay [1], in assay [2], in assay [9] and in assay [10] was inactive. Further, the AC50 in assay [3] is 157 µM (active); in assay [4] it was 19.8 µM (active).

With `CC(C)CCCC(C)CC=O` (stereo not drawn), the call in [1], in [2], in assay [3], in assay [4] and in [9] was inactive. Besides, the AC50 in assay [10] is 45.8 µM (active).

Take `CCCCCCCOC(=O)CCC`: the call in [1], in assay [2], in assay [3], in assay [4], in [9] and in [10] was inactive.

On to `CCCCCCCC/C=C\CCCCCCCC(=O)OCCO`, for which the result in assay [1], in assay [2] and in assay [9] was inactive. For the same compound, the values for the AC50 in assay [3], in [4] and in assay [10] were 68.1 µM (active), 40.8 µM (active) and 8.71 µM (active), respectively.

Take `CN(C)c1ccc(C(=N)c2ccc(N(C)C)cc2)cc1`: the half-maximal activity concentration (AC50) in [1] was 0.162 µM (active); in assay [9] it was 0.143 µM (active). The call in assay [2], in assay [3], in assay [4] and in [10] was inactive.

As to `CCCc1ccc(OC)cc1`, the compound was called inactive in [1], in assay [2], in [3], in assay [4], in [9] and in assay [10].

As to `Cc1cccc(N(C)C(=S)Oc2ccc3ccccc3c2)c1`, the call in assay [1], in assay [2], in assay [3], in assay [9], in assay [5] and in assay [10] was inactive. Moreover, the half-maximal activity concentration (AC50) in assay [4] is 19.8 µM (active).

With `CCCC(C)CCC(C)=O` (stereo not drawn), the call in assay [1], in assay [2], in assay [3], in [4], in [5] and in assay [10] was inactive.

As to `C=CCOc1c(Br)cc(Br)cc1Br`, the call in [1], in assay [2], in [3], in assay [9] and in assay [5] was inactive. Further, the values for the half-maximal activity concentration (AC50) in assay [6], in assay [7] and in assay [8] were 13.7 µM (active), 5.76 µM (active) and 29.3 µM (active), respectively.

On to `O=c1[nH]nc(-c2ccc([N+](=O)[O-])o2)o1`, for which the call in [1], in assay [2], in [3], in assay [5] and in assay [10] was inactive. In addition, in assay [4], the AC50 is 61.3 µM (active).

Regarding `Cc1cccc(C(=O)O)c1`, the call in [1], in assay [2], in assay [3], in assay [9], in assay [5] and in assay [10] was inactive.

Take `NC(=O)c1ccccc1O`: the call in assay [1], in assay [2], in assay [3] and in [10] was inactive.

For `COc1cc(C)ccc1C(C)C`, the call in [1], in [2], in assay [3], in assay [9], in assay [5] and in assay [10] was inactive.

On to `NCCCN1CCN(CCCN)CC1`, for which the call in [1], in [2], in assay [3], in [9] and in assay [5] was inactive.

As to `CCCCCCCCCCCCCOP(=O)(O)O`, the call in assay [1], in assay [2], in [3], in assay [9] and in assay [5] was inactive.

As to `Cc1ccccc1C`, the call in assay [1], in assay [2], in [3], in assay [9], in assay [5] and in assay [10] was inactive.

As for `C=C(C)[C@@H]1CCC2=CCC[C@@H](C)[C@]2(C)C1`, the call in [1], in assay [2], in assay [3] and in [5] was inactive.

As to `Nc1ccc(N=Nc2ccccc2)c(N)n1`, the compound was called inactive in assay [1], in assay [2], in [3] and in [5]. The concentration at half-maximal activity (AC50) was 69.7 µM (active) in [9] and 44.6 µM (active) in assay [10].

Take `CCCCCCCCCCOS(=O)(=O)O`: the call in [1], in [2], in [3] and in assay [5] was inactive. The results for the concentration at half-maximal activity (AC50) in [4] and in assay [10] were 99.5 µM (active) and 27.6 µM (active), respectively.

Regarding `S=C(NC1CCCCC1)NC1CCCCC1`, the compound was called inactive in [1], in assay [2], in [3], in [4], in [6] and in assay [7]. Also, the result in [8] and in assay [10] was inactive.

Consider `C=CC(C)(CCC=C(C)C)OC(=O)C(C)C` (stereo not drawn), for which the compound was classed as inactive in [1], in assay [2], in assay [3], in assay [5] and in assay [10]. Besides, the half-maximal activity concentration (AC50) in assay [4] is 100 µM (active).

In the case of `O=S(=O)(O)c1ccc2cc(O)c(S(=O)(=O)O)cc2c1`, the call in assay [1], in [2] and in assay [9] was inactive. Further, the AC50 was 120 µM (active) in assay [3] and 182 µM (active) in [5].

For the compound `C[C@]12C=CC(=O)C=C1CC[C@@H]1[C@@H]2[C@@H](O)C[C@@]2(C)[C@H]1CC[C@]2(O)C(=O)CO`, the compound was classed as inactive in assay [1], in [2], in assay [3], in assay [9], in assay [5] and in assay [10].

Consider `CCC(C)OC(=O)c1ccc(O)cc1` (stereo not drawn), for which the call in [1], in assay [2], in assay [3], in assay [9], in [5] and in assay [10] was inactive.

Turning to `Cc1ccc(C2OC[C@@H]3OC(c4ccc(C)cc4)O[C@H]([C@H](O)CO)[C@@H]3O2)cc1` (stereo partly drawn), the compound was called inactive in assay [1], in assay [2], in [3], in [9] and in [5].

With `COC(F)(F)C(F)(C(F)(F)F)C(F)(F)F`, the compound was called inactive in assay [1], in assay [2], in [3], in assay [9], in assay [5] and in assay [10].

`CN(C)c1ccc(N=Nc2ccccc2C(=O)O)cc1`: the result in [1], in [2] and in assay [3] was inactive. The results for the concentration at half-maximal activity (AC50) in assay [9], in assay [5] and in assay [10] were 23.3 µM (active), 66.4 µM (active) and 23.2 µM (active), respectively.

With `CC(C)(C)c1ccc(N)cc1`, the outcome in [1], in assay [2] and in assay [4] was inactive.

Turning to `O=S(=O)(O)c1ccccc1C=Cc1ccc(-c2ccc(C=Cc3ccccc3S(=O)(=O)O)cc2)cc1`, the compound was called inactive in assay [1], in assay [2], in [3], in assay [9], in [5] and in assay [10].
